High-throughput results as filed in PubChem.
C diff growth – inhibitors of Clostridium difficile growth | hit rate 0.25% among 86,000 | Clostridium difficile clinical isolate growth, OD600, 24 h; hits give low values | AID 1259249 | growth activity, negative = inhibition, % at 16 µg/mL (by protocol);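 active = mean growth activity at or below -80% and every replicate also at or below -80%; inconclusive = mean at or below -80% but some replicate above -80%; inactive = mean growth activity above -80%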
T cruzi growth-1 – inhibitors of T. cruzi proliferation. T. cruzi beta-gal in NIH3T3, GalScreen luminescence, 90 h. hit rate 5.9% among 77,000. inhibition, % at 8.34 µM;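 active = mean inhibition above about 93%, with at least 55% of replicates each passing it, limit read from the data, passing the limit was not always enough; inconclusive = only one of those two conditions holds; inactive = neither condition holds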
Pf Dd2 inh – P. falciparum Dd2 growth inhibition; activity change, % at 10 µM; hit rate 2.3% among 94,000; AID 1159554; SYBR Green, 72 h; hits give low values; in the data active = activity change below about -80%; inconclusive = no clear call, values can overlap the other calls
T cruzi growth-2 – blocks T. cruzi growth in NIH3T3 host cells | inhibition, % at 8.35 µM | hit rate 72% among 5,600 | T. cruzi beta-gal in NIH3T3, GalScreen luminescence, 90 h | shares compounds with T cruzi growth-1;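 active = mean replicate inhibition above about 95% and at least 55% of replicates individually reaching it, limit read from the data; inconclusive = only one of the two criteria is met; inactive = neither criterion is met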
T cruzi growth-3 – blocks T. cruzi growth in NIH3T3 host cells | shares compounds with T cruzi growth-1 | T. cruzi beta-gal in NIH3T3, GalScreen luminescence, 90 h | inhibition, % at 2.09 µM | hit rate 21% among 5,600 | AID 651740;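 active = mean inhibition above about 95%, with at least 55% of replicates also reaching it, limit read from the data; inconclusive = meets just one of the two conditions; inactive = meets neither condition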
3T3 cytotox – cytotoxicity in mouse NIH/3T3 fibroblasts | AID 651742 | hit rate 14% among 5,600 | NIH/3T3 viability, CellTiter-Glo ATP luminescence, 90 h | cytotoxicity (signal decrease), % at 8.35 µM | shares compounds with T cruzi growth-1;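 active = mean signal decrease across replicates above about 35% based on untreated-well scatter, with enough replicates individually passing, limit read from the data; inconclusive = no rule stated though some were filed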
3T3 cytotox 2 – NIH/3T3 (mouse) viability loss; shares compounds with T cruzi growth-1; NIH/3T3 viability, CellTiter-Glo ATP luminescence, 90 h; inhibition, % at 24.9 µM; hit rate 56% among 5,600;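 active = mean loss of cell viability signal at or above a set limit, and enough replicates individually reaching it; inconclusive = meets only the mean limit or only the replicate share; inactive = meets neither condition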
Of the large screens only hits and unclear results are named; the others gave an inactive call (follow-up assays come after a bar, where shown). Hits are enriched below; roughly 6.8% of the tested compounds scored in any of these assays.

CN(C)C(=O)C[C@@H]1C[C@H]2c3cc(NS(=O)(=O)c4ccc(F)cc4)ccc3O[C@H]2[C@H](CO)O1	T cruzi growth-1 103.8 | T cruzi growth-2 inactive | T cruzi growth-3 inactive | 3T3 cytotox inactive | 3T3 cytotox 2 inactive
C[C@H](CO)N1C[C@H](C)[C@H](CN(C)C(=O)Nc2ccc(F)cc2)Oc2cc(-c3ccncc3)ccc2S1(=O)=O	none
C[C@@H]1CN([C@H](C)CO)C(=O)c2cccc(NC(=O)c3ccc(-c4nccs4)cc3)c2O[C@H]1CN(C)Cc1ccccc1	none
OC[C@H]1[C@H](c2ccc(C#Cc3cccnc3)cc2)[C@@H]2CN(Cc3ccccc3F)CCCCN12	T cruzi growth-1 112 | T cruzi growth-2 111 | T cruzi growth-3 inactive | 3T3 cytotox inactive | 3T3 cytotox 2 103
C[C@@H]1CN([C@H](C)CO)C(=O)c2cc(NC(=O)Nc3cccc4ccccc34)ccc2O[C@@H]1CN(C)Cc1ccc(C(=O)O)cc1	none (no result: T cruzi growth-1)
C[C@H](CO)N1C[C@H](C)[C@@H](CN(C)C(=O)Cc2ccncc2)Oc2cc(C#CC3CC3)ccc2S1(=O)=O	T cruzi growth-1 97 | T cruzi growth-2 102 | T cruzi growth-3 inactive | 3T3 cytotox inactive | 3T3 cytotox 2 inactive
C[C@H](O)C#Cc1ccc2c(c1)O[C@@H](CN(C)C(=O)Nc1ccccc1)[C@H](C)CN([C@H](C)CO)S2(=O)=O	none
C[C@@H]1CN([C@@H](C)CO)C(=O)c2cccc(NC(=O)c3cnccn3)c2O[C@@H]1CN(C)C	none (no result: T cruzi growth-1)
COc1ccc(NC(=O)Nc2ccc3c(c2)C(=O)N([C@H](C)CO)C[C@H](C)[C@@H](CN(C)C(=O)Nc2ccc(F)cc2)OCCCC[C@H](C)O3)cc1	none
COc1ccc(CN(C)C[C@H]2OCCCC[C@H](C)Oc3ccc(NC(=O)Nc4ccc5c(c4)OCO5)cc3C(=O)N([C@@H](C)CO)C[C@@H]2C)cc1	T cruzi growth-1 106 (no result: C diff growth) | T cruzi growth-2 101 | T cruzi growth-3 inactive | 3T3 cytotox inactive | 3T3 cytotox 2 104
N#C[C@H]1[C@@H](c2ccc(C#CC3CCCCC3)cc2)[C@@H](CO)N1S(=O)(=O)Cc1ccccc1	none (no result: T cruzi growth-1)
CCNC(=O)[C@@H]1[C@@H](CO)[C@@H]2Cn3c(ccc(-c4cncnc4)c3=O)[C@H]1N2C(=O)Nc1ccccc1	none
Cn1cnc(S(=O)(=O)N2CC[C@@H]3[C@@H](CO)Nc4ccc(-c5cccc(F)c5)cc4[C@@H]32)c1	T cruzi growth-1 103 | T cruzi growth-2 103 | T cruzi growth-3 inactive | 3T3 cytotox inactive | 3T3 cytotox 2 inactive
COc1ccc2c3c([nH]c2c1)[C@H](CO)N(Cc1ccncc1)CC31CN(C(=O)Cc2ccncc2)C1	none (no result: T cruzi growth-1)
CCCNC(=O)N1C[C@@H](O)COC[C@@H]2O[C@H](CC(=O)N[C@@H]3CCN(Cc4ccccc4)C3)CC[C@H]21	none (no result: Pf Dd2 inh)
C[C@@H]1CN([C@@H](C)CO)S(=O)(=O)c2ccc(-c3ccc(F)cc3)cc2O[C@@H]1CN(C)C(=O)Nc1ccc(F)cc1	T cruzi growth-1 123 (no result: C diff growth) | T cruzi growth-2 111 | T cruzi growth-3 inactive | 3T3 cytotox inactive | 3T3 cytotox 2 62
C[C@H](CO)N1C[C@H](C)[C@@H](CN(C)C(=O)Nc2ccc3c(c2)OCO3)Oc2cc(C#Cc3cccnc3)ccc2S1(=O)=O	none
CCCC(=O)N1CC2(C1)CN(Cc1ccncc1)[C@H](CO)c1[nH]c3cc(OC)ccc3c12	none (no result: T cruzi growth-1)
O=C(C[C@@H]1C[C@@H]2c3cc(NS(=O)(=O)c4ccccc4)ccc3O[C@@H]2[C@H](CO)O1)NCC1CC1	none
C[C@H]1CN([C@@H](C)CO)S(=O)(=O)c2ccc(C#Cc3ccccc3F)cc2O[C@H]1CN(C)C(=O)Cc1ccncc1	none (no result: T cruzi growth-1)
COc1ccc2c3c([nH]c2c1)[C@@H](CO)N(CC1CC1)CC31CN(Cc2cc(F)ccc2F)C1	none (no result: T cruzi growth-1)
C[C@H]1CCCCO[C@@H](CN(C)Cc2ccccc2)[C@@H](C)CN([C@@H](C)CO)C(=O)c2cc(NC(=O)Nc3cccc4ccccc34)ccc2O1	T cruzi growth-1 109.3 | T cruzi growth-2 inconclusive | T cruzi growth-3 100.2 | 3T3 cytotox inactive | 3T3 cytotox 2 38.2
COc1ccc2c3c([nH]c2c1)[C@H](CO)N(C(=O)c1cccc(F)c1)CC31CN(C(=O)c2ccccc2)C1	none (no result: T cruzi growth-1)
CC(C)NC(=O)N(C)C[C@H]1Oc2ncc(-c3cncnc3)cc2C(=O)N([C@H](C)CO)C[C@H]1C	none (no result: T cruzi growth-1)
CCCNC(=O)C[C@H]1C[C@H]2c3cc(NC(=O)Nc4ccc(OC)cc4)ccc3O[C@H]2[C@H](CO)O1	none
N#C[C@@H]1[C@H](c2ccc(-c3cccc(F)c3)cc2)[C@@H](CO)N1C(=O)CN1CCOCC1	none
Cc1ccccc1S(=O)(=O)N1CCCCN2[C@@H](CO)[C@H](c3ccc(-c4cccc(F)c4)cc3)[C@@H]2C1	T cruzi growth-1 106 | T cruzi growth-2 inactive | T cruzi growth-3 103 | 3T3 cytotox 56 | 3T3 cytotox 2 103
O=C([C@H]1[C@H](CO)[C@H]2Cn3c(cccc3=O)[C@H]2N1Cc1cc(F)ccc1F)N1CCOCC1	none (no result: Pf Dd2 inh)
CO[C@@H]1CN(C)C(=O)c2cc(NC(=O)C3CCOCC3)ccc2OC[C@@H](C)N(CC2CCOCC2)C[C@H]1C	none (no result: C diff growth, Pf Dd2 inh)
CC(C)CC#Cc1ccc2c(c1)O[C@@H](CN(C)C(=O)Nc1ccccc1)[C@H](C)CN([C@@H](C)CO)S2(=O)=O	T cruzi growth-1 120.5 | T cruzi growth-2 106.8 | T cruzi growth-3 inactive | 3T3 cytotox inactive | 3T3 cytotox 2 77.7
Cc1cc(C(=O)Nc2cccc3c2O[C@@H](CN(C)Cc2ccc(C(F)(F)F)cc2)[C@@H](C)CN([C@@H](C)CO)C3=O)n(C)n1	T cruzi growth-1 96 | T cruzi growth-2 inactive | T cruzi growth-3 inactive | 3T3 cytotox inactive | 3T3 cytotox 2 inconclusive
CNC[C@H]1Oc2cc(C#CC3CCCC3)ccc2S(=O)(=O)N([C@@H](C)CO)C[C@@H]1C	none
COc1ccccc1-c1ccc2c(c1)O[C@H](CN(C)C)[C@@H](C)CN([C@H](C)CO)S2(=O)=O	none
Cn1cnc(S(=O)(=O)N2CCCCN3[C@H](CO)[C@H](c4ccc(-c5ccc(F)cc5)cc4)[C@@H]3C2)c1	none
C[C@H]1CN([C@@H](C)CO)S(=O)(=O)c2ccc(C#CC3CC3)cc2O[C@@H]1CN(C)C(=O)Cc1ccncc1	T cruzi growth-1 96 | T cruzi growth-2 104 | T cruzi growth-3 inactive | 3T3 cytotox inactive | 3T3 cytotox 2 inactive
COCCNC(=O)C[C@@H]1C[C@@H]2c3cc(NC(=O)Nc4ccc(OC)cc4)ccc3O[C@@H]2[C@H](CO)O1	none
O=C(C1CC1)N1CC[C@@H]2[C@H](CO)Nc3ccc(-c4cccc(F)c4)cc3[C@@H]21	T cruzi growth-1 115.8 | T cruzi growth-2 104.0 | T cruzi growth-3 inactive | 3T3 cytotox inactive | 3T3 cytotox 2 inactive
